Results on seven sequences are retold here after paper PMC7862700, “An all-to-all approach to the identification of sequence-specific readers for epigenetic DNA modifications on cytosine”.

Experiment in all cases: DAPPL (digital affinity profiling via proximity ligation, sequencing); 10 mM Tris-HCl pH 7.5, 50 mM NaCl, 1 mM DTT, 4% glycerol, room temperature, 30 min; GST-TFs on glutathione beads, 16-mer random dsDNA library, 0.1% formaldehyde crosslink after washing; high values mean tight binding
Conditions in all cases: protein: recombinant; tags: N-terminal GST; dsDNA, one strand shown

One test addresses T1, FLI1 (Homo sapiens, UniProt Q01543 1-452).
T1 sequence: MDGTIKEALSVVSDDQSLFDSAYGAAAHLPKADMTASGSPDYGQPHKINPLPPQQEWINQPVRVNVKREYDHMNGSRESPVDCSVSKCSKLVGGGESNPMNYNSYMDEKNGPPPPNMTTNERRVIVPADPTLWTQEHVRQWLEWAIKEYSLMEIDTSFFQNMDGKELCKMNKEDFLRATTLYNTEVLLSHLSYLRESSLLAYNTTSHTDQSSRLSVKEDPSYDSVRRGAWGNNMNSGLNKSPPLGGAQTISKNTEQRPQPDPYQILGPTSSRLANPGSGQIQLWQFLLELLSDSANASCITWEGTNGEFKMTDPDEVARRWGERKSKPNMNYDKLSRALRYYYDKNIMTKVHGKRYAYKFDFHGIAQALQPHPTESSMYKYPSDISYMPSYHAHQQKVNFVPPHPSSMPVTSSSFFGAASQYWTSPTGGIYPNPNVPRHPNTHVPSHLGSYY
The procedure, abridged:
(§1)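 Human transcription factors carrying a GST fusion were produced in yeast, bound to glutathione beads, tagged with DNA barcodes and pooled together with a tag-only sample. Each pool was held with 200 nmole of a random double-stranded 16-mer DNA library in Tris/NaCl/DTT/glycerol buffer for 30 min at room temperature, then washed, crosslinked in 0.1% formaldehyde, proximity-ligated with BsaI/T4 ligase (1 h, 37 °C), PCR-amplified and sequenced on an Illumina NextSeq500. Binding signal is the read frequency of each hexamer for a given factor divided by its frequency in the tag-only sample.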

For a further test, the target named is T2, ELK1 (Homo sapiens, UniProt P19419 1-428).
T2 sequence: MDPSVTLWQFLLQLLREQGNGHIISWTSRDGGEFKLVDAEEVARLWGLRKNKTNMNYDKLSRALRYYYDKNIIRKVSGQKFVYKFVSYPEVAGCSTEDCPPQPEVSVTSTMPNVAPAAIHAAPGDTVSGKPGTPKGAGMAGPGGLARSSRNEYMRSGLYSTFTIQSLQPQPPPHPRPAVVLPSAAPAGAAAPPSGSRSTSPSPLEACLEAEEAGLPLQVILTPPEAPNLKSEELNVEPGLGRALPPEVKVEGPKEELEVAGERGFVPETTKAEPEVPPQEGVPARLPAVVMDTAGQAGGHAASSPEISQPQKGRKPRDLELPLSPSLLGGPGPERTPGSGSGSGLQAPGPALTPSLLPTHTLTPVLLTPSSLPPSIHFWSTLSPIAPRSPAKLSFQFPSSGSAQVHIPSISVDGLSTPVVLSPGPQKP
The method, boiled down:
as §1

For another test, the target named is T3, GABPA (Homo sapiens, UniProt Q06546 1-454).
T3 sequence: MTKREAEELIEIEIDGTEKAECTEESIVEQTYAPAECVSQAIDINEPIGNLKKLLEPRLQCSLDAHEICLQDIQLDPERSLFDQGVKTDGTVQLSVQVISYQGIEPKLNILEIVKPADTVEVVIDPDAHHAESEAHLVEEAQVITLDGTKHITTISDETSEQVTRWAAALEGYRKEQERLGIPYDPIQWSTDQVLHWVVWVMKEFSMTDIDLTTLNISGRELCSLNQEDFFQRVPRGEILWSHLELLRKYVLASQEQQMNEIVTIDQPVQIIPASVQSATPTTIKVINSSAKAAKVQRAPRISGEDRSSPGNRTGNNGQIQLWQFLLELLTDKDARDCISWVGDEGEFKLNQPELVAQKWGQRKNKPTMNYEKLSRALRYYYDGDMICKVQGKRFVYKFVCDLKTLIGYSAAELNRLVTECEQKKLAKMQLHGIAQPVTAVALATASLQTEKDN
The method, boiled down:
as §1

A further test deals with T4, ERG (Homo sapiens, UniProt P11308 1-479).
T4 sequence: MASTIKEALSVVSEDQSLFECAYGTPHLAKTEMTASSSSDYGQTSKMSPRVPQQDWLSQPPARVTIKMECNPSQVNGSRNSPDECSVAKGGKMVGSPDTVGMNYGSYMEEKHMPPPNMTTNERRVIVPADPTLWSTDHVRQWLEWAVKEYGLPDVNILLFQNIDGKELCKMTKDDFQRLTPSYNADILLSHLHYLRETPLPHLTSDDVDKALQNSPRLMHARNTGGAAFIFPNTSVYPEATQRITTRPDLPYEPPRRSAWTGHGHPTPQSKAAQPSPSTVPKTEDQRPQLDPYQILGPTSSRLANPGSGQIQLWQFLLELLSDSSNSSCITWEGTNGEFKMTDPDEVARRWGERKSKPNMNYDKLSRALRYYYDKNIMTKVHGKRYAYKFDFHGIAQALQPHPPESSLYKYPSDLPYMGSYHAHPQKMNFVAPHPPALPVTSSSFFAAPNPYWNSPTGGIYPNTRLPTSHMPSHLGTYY
The method, boiled down:
as §1

The next test deals with ELF1 (Homo sapiens, UniProt P32519 1-619). The procedure, abridged:
as §1

In another test the target is T5, EHF (Homo sapiens, UniProt Q9NZC4 1-300).
T5 sequence: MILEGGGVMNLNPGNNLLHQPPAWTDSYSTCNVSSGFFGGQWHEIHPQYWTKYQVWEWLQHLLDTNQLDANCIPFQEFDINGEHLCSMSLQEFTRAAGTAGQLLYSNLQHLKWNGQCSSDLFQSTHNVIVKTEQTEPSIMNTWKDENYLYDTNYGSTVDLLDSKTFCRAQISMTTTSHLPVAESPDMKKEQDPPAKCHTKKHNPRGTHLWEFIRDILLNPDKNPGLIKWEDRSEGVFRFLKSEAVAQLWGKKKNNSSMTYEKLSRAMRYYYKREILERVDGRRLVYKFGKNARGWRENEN
The method, boiled down: as §1

The target in a further test is SPI1 (Homo sapiens, UniProt P17947 1-270). The procedure, abridged:
as §1

The next test addresses SPIB (Homo sapiens, UniProt Q01892 1-262). The method, boiled down:
as §1

Another test has as its target T6, ELK3 (Homo sapiens, UniProt P41970 1-407).
T6 sequence: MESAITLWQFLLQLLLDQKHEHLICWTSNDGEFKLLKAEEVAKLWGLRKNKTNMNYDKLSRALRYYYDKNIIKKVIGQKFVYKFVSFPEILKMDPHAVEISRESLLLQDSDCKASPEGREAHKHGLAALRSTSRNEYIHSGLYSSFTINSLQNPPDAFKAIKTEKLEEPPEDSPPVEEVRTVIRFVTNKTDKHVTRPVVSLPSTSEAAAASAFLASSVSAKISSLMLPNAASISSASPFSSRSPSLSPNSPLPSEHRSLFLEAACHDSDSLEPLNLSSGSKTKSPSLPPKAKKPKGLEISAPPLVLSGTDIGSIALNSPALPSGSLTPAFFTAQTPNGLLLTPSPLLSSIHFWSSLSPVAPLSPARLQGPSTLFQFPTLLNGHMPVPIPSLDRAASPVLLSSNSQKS
The procedure, abridged:
as §1

Sequence of ELF1 (P32519 whole entry): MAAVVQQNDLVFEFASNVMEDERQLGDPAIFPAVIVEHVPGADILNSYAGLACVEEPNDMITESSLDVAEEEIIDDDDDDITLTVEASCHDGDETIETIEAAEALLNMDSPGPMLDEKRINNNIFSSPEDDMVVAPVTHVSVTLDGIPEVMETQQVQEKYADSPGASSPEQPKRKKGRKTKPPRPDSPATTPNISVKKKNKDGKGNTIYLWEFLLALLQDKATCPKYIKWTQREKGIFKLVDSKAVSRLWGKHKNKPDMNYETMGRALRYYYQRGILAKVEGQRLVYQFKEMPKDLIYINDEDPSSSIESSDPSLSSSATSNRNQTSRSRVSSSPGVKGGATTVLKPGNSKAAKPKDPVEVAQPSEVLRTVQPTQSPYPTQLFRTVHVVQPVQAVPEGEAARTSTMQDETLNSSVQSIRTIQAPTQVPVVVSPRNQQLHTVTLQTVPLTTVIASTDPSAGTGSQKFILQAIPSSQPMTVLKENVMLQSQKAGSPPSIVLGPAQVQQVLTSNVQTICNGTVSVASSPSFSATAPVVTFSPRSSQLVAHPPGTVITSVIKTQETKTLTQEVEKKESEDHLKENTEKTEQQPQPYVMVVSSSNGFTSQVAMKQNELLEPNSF
Sequence of SPIB (Q01892 whole entry): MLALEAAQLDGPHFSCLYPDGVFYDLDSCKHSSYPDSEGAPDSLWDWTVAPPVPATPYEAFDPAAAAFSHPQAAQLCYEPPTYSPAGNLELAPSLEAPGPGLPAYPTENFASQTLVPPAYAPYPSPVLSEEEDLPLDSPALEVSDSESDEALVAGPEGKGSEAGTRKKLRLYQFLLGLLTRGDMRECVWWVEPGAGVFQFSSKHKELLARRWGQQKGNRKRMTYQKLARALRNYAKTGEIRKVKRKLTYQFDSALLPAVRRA

Regarding TTCATT, the binding signal was 1.25 fold enrichment (6-mer frequency, TF over GST control) in the test with FLI1; 1.19 fold enrichment (6-mer frequency, TF over GST control) in the test with ELK1; 1.16 fold enrichment (6-mer frequency, TF over GST control) in the test with GABPA; 1.2 fold enrichment (6-mer frequency, TF over GST control) with ERG; 1.24 fold enrichment (6-mer frequency, TF over GST control) with ELF1; 1.21 fold enrichment (6-mer frequency, TF over GST control) with EHF. Also, the binding signal is 1.21 fold enrichment (6-mer frequency, TF over GST control) with SPI1; 1.22 fold enrichment (6-mer frequency, TF over GST control) with SPIB; 1.23 fold enrichment (6-mer frequency, TF over GST control) with ELK3.
With TCACTC, the binding signal with FLI1 was 1.16 fold enrichment (6-mer frequency, TF over GST control); with ELK1, 1.19 fold enrichment (6-mer frequency, TF over GST control); with GABPA, 1.28 fold enrichment (6-mer frequency, TF over GST control); with ERG, 1.18 fold enrichment (6-mer frequency, TF over GST control); with ELF1, 1.34 fold enrichment (6-mer frequency, TF over GST control); with EHF, 1.27 fold enrichment (6-mer frequency, TF over GST control). For the same sequence, the binding signal in the test with SPI1 was 1.21 fold enrichment (6-mer frequency, TF over GST control); in the test with SPIB it was 1.26 fold enrichment (6-mer frequency, TF over GST control); with ELK3 it was 1.18 fold enrichment (6-mer frequency, TF over GST control).
In the case of ATTCCT, the binding signal with FLI1 was 1.46 fold enrichment (6-mer frequency, TF over GST control); with ELK1 it was 1.37 fold enrichment (6-mer frequency, TF over GST control); with GABPA, 1.28 fold enrichment (6-mer frequency, TF over GST control); in the test with ERG it was 1.27 fold enrichment (6-mer frequency, TF over GST control); in the test with ELF1, 1.42 fold enrichment (6-mer frequency, TF over GST control); with EHF it was 1.34 fold enrichment (6-mer frequency, TF over GST control). Besides, the binding signal was 1.46 fold enrichment (6-mer frequency, TF over GST control) with SPI1; 1.43 fold enrichment (6-mer frequency, TF over GST control) in the test with SPIB; 1.3 fold enrichment (6-mer frequency, TF over GST control) in the test with ELK3.
Take CACGTA: the binding signal with FLI1 was 1.1 fold enrichment (6-mer frequency, TF over GST control); in the test with ELK1 it was 1.18 fold enrichment (6-mer frequency, TF over GST control); with GABPA, 1.23 fold enrichment (6-mer frequency, TF over GST control); in the test with ERG, 1.1 fold enrichment (6-mer frequency, TF over GST control); with ELF1, 1.13 fold enrichment (6-mer frequency, TF over GST control); with EHF, 1.11 fold enrichment (6-mer frequency, TF over GST control). Moreover, the binding signal with SPI1 is 1.12 fold enrichment (6-mer frequency, TF over GST control); with SPIB, 1.17 fold enrichment (6-mer frequency, TF over GST control); with ELK3, 1.12 fold enrichment (6-mer frequency, TF over GST control).
As to TTCAGC, the binding signal is 1.27 fold enrichment (6-mer frequency, TF over GST control) in the test with FLI1; 1.2 fold enrichment (6-mer frequency, TF over GST control) with ELK1; 1.26 fold enrichment (6-mer frequency, TF over GST control) in the test with GABPA; 1.24 fold enrichment (6-mer frequency, TF over GST control) in the test with ERG; 1.23 fold enrichment (6-mer frequency, TF over GST control) in the test with ELF1; 1.25 fold enrichment (6-mer frequency, TF over GST control) with EHF. The binding signal with SPI1 was 1.18 fold enrichment (6-mer frequency, TF over GST control); with SPIB, 1.18 fold enrichment (6-mer frequency, TF over GST control); with ELK3, 1.27 fold enrichment (6-mer frequency, TF over GST control).
For TATGGA, the binding signal in the test with FLI1 is 1.07 fold enrichment (6-mer frequency, TF over GST control); with ELK1, 1.13 fold enrichment (6-mer frequency, TF over GST control); with GABPA, 1.09 fold enrichment (6-mer frequency, TF over GST control); with ERG it was 1.15 fold enrichment (6-mer frequency, TF over GST control); with ELF1, 1.06 fold enrichment (6-mer frequency, TF over GST control); with EHF, 1.26 fold enrichment (6-mer frequency, TF over GST control). Further, the binding signal with SPI1 is 1.07 fold enrichment (6-mer frequency, TF over GST control); with SPIB it was 1.17 fold enrichment (6-mer frequency, TF over GST control); with ELK3 it was 1.12 fold enrichment (6-mer frequency, TF over GST control).
As for GACTTC, the binding signal with FLI1 was 2.39 fold enrichment (6-mer frequency, TF over GST control); in the test with ELK1, 2.65 fold enrichment (6-mer frequency, TF over GST control); in the test with GABPA it was 2.3 fold enrichment (6-mer frequency, TF over GST control); in the test with ERG, 2.84 fold enrichment (6-mer frequency, TF over GST control); in the test with ELF1, 2.36 fold enrichment (6-mer frequency, TF over GST control); with EHF, 2.51 fold enrichment (6-mer frequency, TF over GST control). For the same sequence, the binding signal is 3.04 fold enrichment (6-mer frequency, TF over GST control) in the test with SPI1; 2.51 fold enrichment (6-mer frequency, TF over GST control) with SPIB; 2.61 fold enrichment (6-mer frequency, TF over GST control) with ELK3.
